The values below come from ChEMBL document CHEMBL3988442, “University of Dundee, Small-Polar-MMV Screening Library” (2021).

Molecules are shown by their SMILES. Screen size: about 48,000 compounds; about 13,000 (27%) showed an effect of 50% or more. The list shows a part of the results.

In the experiment the test system is Wolbachia pipientis. As to the kind of experiment: Anti-Wolbachia Cell-Based Screen. The experiment is classed as functional. Also on record: scale not given: in the data most compounds retested in dose-response had high values. The conditions noted are these: 5 µM.
As for `Cc1ccc(N2CCC3(CCN(Cc4ccccn4)CC3)CC2)nn1`, the “Percent Effect” value is 3.728%.
As for `O=C(c1ccc(C2CCCO2)s1)N1Cc2ccccc2C1` (stereo not given), the “Percent Effect” value is listed as -6.563%.
In the case of `CC(C)CCN1CC2(CCN(C3CCCOC3)CC2)OC1=O` (stereo not given), the “Percent Effect” value is 10.38%.
The value for `O=C(NCCn1ccnc1)NCC(c1ccco1)N1CCCC1` (stereo not given) was 107.9%; that for `CCOCCN1CCN(CC(O)c2cc(Cl)ccc2Cl)CC1` (stereo not given) was 18.57%; that for `CCN(CCC(=O)NC1CC1)Cc1ccc(Cl)s1` was -9.828%.
Next, `OC(CN1CCCc2ccc(F)cc21)Cn1cccn1` (stereo not given): -5.11%; `COCCN1CCC(c2nc3ccccc3[nH]2)CC1`: 5.31%.
Next, `CCCSc1ncccc1C(=O)NCc1ccc(S(N)(=O)=O)cc1`: 120.7%.
For `O=S1(=O)c2cnccc2OC(COc2ccccc2)CN1CC1CC1` (stereo not given), the “Percent Effect” value is 96.1%.
The value for `CC(C)NC(=O)N1CCN2C(=O)N(Cc3ccc(F)cc3)C[C@H]2C1` was 1.439%; that for `OCCNc1cc(-c2nccnc2N2CCCC2)c2cc[nH]c2n1` was 104.7%; that for `COCCN1C[C@@H]2CN(C(=O)CC3CC3)C[C@@H]2C1=O` was 3.353%.
On to `Cc1n[nH]cc1CNCC1(c2ccc3c(c2)OCO3)CCOCC1.Cl`, for which the “Percent Effect” value is 4.447%.
Next, `CS(=O)(=O)c1snnc1C1CCCN(Cc2ccncc2)C1` (stereo not given): 95.13%.
Next, `Cc1nnc(CN2CCN(C(C)c3nc(C4CC4)no3)CC2)o1` (stereo not given): 96.71%; `CSCCCN1C[C@H]2CC[C@@H]1CN(Cc1[nH]cnc1C)C2`: 27.65%.
Turning to `CNC(=O)c1cc2c(nc1NCC1CC1)CCN(c1ccncn1)CC2.O=C(O)C(F)(F)F`, the “Percent Effect” value is -1.556%.
`Nc1nccc(C2CCCN(CC3CC3)C2)n1` (stereo not given): the “Percent Effect” value was 142.8%.
Turning to `Cc1ccc(F)c(S(=O)(=O)NCc2cccc(C(=O)N3CCCC3)c2)c1`, the “Percent Effect” value is 126.7%.
Consider `COCc1nc2ncc3c(=O)n(-c4ccc(OC)cc4)ccc3n2n1`, for which the “Percent Effect” value is recorded as 103.2%.
Next, `Cc1cccc(C)c1CCNC(=O)N1CCCC2(C1)OCCO2`: -0.05309%.
As for `O=C(NCC(O)c1ccsc1)c1sccc1OC(F)F` (stereo not given), the “Percent Effect” value was -10.31%.
As for `Cc1cc(C2CCCN(C(=O)c3c(C)nn4cccnc34)C2)n[nH]1` (stereo not given), the “Percent Effect” value is reported as -1.385%.
The value for `CCC(C)N(Cc1ccncc1)C(=O)CCC(=O)OC` (stereo not given) was -41.55%; that for `c1cnnc(N2CCCC(NCc3ccncc3)C2)c1` (stereo not given) was 0.6717%; that for `CCc1nc(C2CCCN2C(=O)CCc2nc(C(C)(C)C)no2)no1` (stereo not given) was 121.6%.
For `Cc1ccc(C(=O)N2CCN(CC(O)c3ccc(F)cc3)CC2)s1` (stereo not given), the “Percent Effect” value was -1.791%.
For the compound `COc1cccc2ccc(CN3CCN(c4ncccn4)CC3)nc12`, the “Percent Effect” value is recorded as -3.273%.
Next, `Clc1snnc1CN1CCCCC1Cn1cncn1` (stereo not given): -4.6%; `Cc1cc(C)cc(CN2C[C@H]3COC[C@H](N4CCN(C)CC4)[C@H]3C2)c1.O=C(O)C(F)(F)F.O=C(O)C(F)(F)F.O=C(O)C(F)(F)F`: -30.24%.
As to `CC(CC#N)N(C)Cc1ccccc1F` (stereo not given), the “Percent Effect” value is recorded as 11.31%.
With `CC(C)CNC(=O)N1C[C@H]2CC[C@@]3(N=C(c4ccccc4)NC3=O)[C@H]2C1`, the “Percent Effect” value was determined as -1.799%.
`C[C@@H]1CN(C(=O)CCN2CCCC2)CC[C@@]1(O)C1CCC1`: the “Percent Effect” value is -5.805%.
On to `CS(=O)(=O)N1C[C@@H](Oc2ccccn2)[C@H]2OCCC[C@H]21.O=C(O)C(F)(F)F`, for which the “Percent Effect” value was 12.05%.
Next, `CCS(=O)(=O)N1CCc2nc(N3CCOCC3)nc(N(C)C)c2CC1`: -7.887%; `CC(C)Cc1noc(CN2CCCC(CNS(N)(=O)=O)C2)n1` (stereo not given): 6.336%.
On to `CC(C)NC(=O)[C@@H]1C[C@H](N)CN1C(=O)c1cc2c([nH]c1=O)CCCC2`, for which the “Percent Effect” value amounted to 1.783%.
Next, `CC(C)Nc1nc2c(cc1C(=O)NCC1CC1)CCN(CC1CC1)CC2.O=C(O)C(F)(F)F.O=C(O)C(F)(F)F`: -7.491%.
With `COc1ccc(N2CCN(Cc3noc(CC(C)C)n3)C(C)C2=O)cc1` (stereo not given), the “Percent Effect” value is on record as 87.05%.
Next, `CC(C)c1nccn1CCCNC(=O)c1ccc(N(C)C)nc1`: -4.813%.
As for `CCCc1ccc(C(=O)N2CCc3c(nc(C)nc3N(C)C)C2)cc1`, the “Percent Effect” value was found to be 96.2%.
As for `O=C(NCCOc1ccc2c(c1)OCO2)C1CC(=O)N(CC2CC2)C1` (stereo not given), the “Percent Effect” value is 4.084%.
Take `CC(C)(C)c1ncc2c(n1)CN(C(=O)C(C)(C)n1cccc1)C2`: the “Percent Effect” value is recorded as 2.811%.
Next, `COC[C@H]1CC[C@H]2[C@H](CCN2S(=O)(=O)Cc2ccccc2)O1`: -8.908%; `CC(C)C(=O)N1CCCc2c(cnn2-c2ccccc2)C1`: 142.7%; `N#CC(NC(=O)c1cccc2c1OCCO2)c1ccc(F)cc1F` (stereo not given): -4.984%.
Turning to `Cc1ccc([C@@H]2CN(S(=O)(=O)N3CCC(C)CC3)C[C@H]2N(C)C)cc1`, the “Percent Effect” value is given as 5.444%.
Turning to `CC1(C)CC(C(=O)N2CCC3(CCC(=O)N(C4CC4)C3)CC2)CCO1` (stereo not given), the “Percent Effect” value is reported as -18.18%.
The value for `Cc1cnc(C)c(N2CCC(c3nnc(CN(C)C)n3C3CC3)CC2)n1` was 5.849%.
